{"source": "PubChem BioAssay AID374", "about": "(University of Pittsburgh Molecular Library Screening Center, 2006)", "note": "In all, about 65,000 compounds went through this assay and about 100 (0.15%) were called active. For the sample, actives were picked, then their nearest neighbours and some compounds at random. A number with no mark means an inactive call.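 How the source made its calls: active means inhibition above about 50% (limit read from the data); inconclusive means inhibition over screen mean plus 3 SD, below that limit; inactive means the rest.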", "data": [{"target": "Dual specificity protein phosphatase 1 (Homo sapiens) (UniProt P28562)", "sequence (P28562 whole entry, looked up)": "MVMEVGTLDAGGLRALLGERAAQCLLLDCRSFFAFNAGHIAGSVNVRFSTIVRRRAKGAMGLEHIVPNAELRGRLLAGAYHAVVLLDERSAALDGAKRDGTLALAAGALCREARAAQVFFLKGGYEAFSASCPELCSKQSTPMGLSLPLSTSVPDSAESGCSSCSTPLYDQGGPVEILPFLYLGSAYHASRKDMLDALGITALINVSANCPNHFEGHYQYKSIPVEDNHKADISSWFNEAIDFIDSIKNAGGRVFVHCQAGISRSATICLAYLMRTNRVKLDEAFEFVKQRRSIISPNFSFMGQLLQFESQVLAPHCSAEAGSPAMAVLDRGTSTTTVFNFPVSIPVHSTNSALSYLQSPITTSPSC", "assay": "blockers of human DUSP1 activity – biochemical, in vitro, primary screen (AID 374);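 further: 0% = DMSO max control wells and 100% = wells with enzyme stopped by NaOH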", "conditions": "recombinant MKP-1, OMFP hydrolysis fluorescence; hits give high values;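 compounds tested at a single concentration somewhere between 10 and 100 µM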", "values": [{"smiles": "COCCOC(=O)C1=C(C)N=c2s/c(=C\\c3cccs3)c(=O)n2C1c1cccs1", "note": "(configuration not stated)", "inhibition": "-3.72%"}, {"smiles": "COC(=O)c1ccc(C2C3=C(Nc4nnnn42)c2ccccc2OC3)cc1", "note": "(configuration not stated)", "inhibition": "-1.69%"}, {"smiles": "O=C(O)CN(Cc1ccco1)S(=O)(=O)c1ccc(F)cc1", "inhibition": "-3.94%"}, {"smiles": "Cc1n[nH]c(C)c1S(=O)(=O)N1CCCC(C(=O)NCC2COc3ccccc3O2)C1", "note": "(configuration not stated)", "inhibition": "2.75%"}, {"smiles": "CCC(=O)c1cc2c(cc1NC(=O)c1cccs1)OCCO2", "inhibition": "1.58%"}, {"smiles": "Nn1c(SCC(=O)NC(=O)NC2CCCC2)nnc1-c1ccccc1F", "inhibition": "-5.68%"}, {"smiles": "COC(=O)C1=C(C)NC(=O)NC1/C=C/c1ccccc1", "note": "(configuration not stated)", "inhibition": "-8.21%"}, {"smiles": "COCCCn1c(CCC(=O)O)ccc1-c1ccc(F)cc1", "inhibition": "33.1%"}, {"smiles": "CCOc1ccc(NC(=O)Nc2ccc(N(C)C(C)=O)cc2)cc1", "inhibition": "6.8%"}, {"smiles": "O=C(NCc1ccco1)c1cc(-c2cccnc2)nc2ccc(Cl)cc12", "inhibition": "18.9%"}, {"smiles": "Cn1c(CNC(=O)C(C)(C)C)nc2ccccc21", "inhibition": "4.69%"}, {"smiles": "Cc1cccc(N2C(=O)SC(N(CC(=O)O)c3cccc(C)c3)C2=O)c1", "note": "(configuration not stated)", "inhibition": "11.8%"}, {"smiles": "CCN(CC(=O)NC(C)C)C(=O)CCNC(=O)c1ccc(Cl)cc1", "inhibition": "24.3%"}, {"smiles": "Cc1nc2sc(C(c3ccco3)N3CCC4(CC3)OCCO4)c(O)n2n1", "note": "(configuration not stated)", "inhibition": "4.37%"}, {"smiles": "O=C(CCC(=O)N1CCN(S(=O)(=O)c2ccccc2)CC1)NC1CCCc2ccccc21", "note": "(configuration not stated)", "inhibition": "28.7%"}, {"smiles": "COCCOC(=O)C1=C(C)NC(=O)NC1c1ccc(Cl)cc1", "note": "(configuration not stated)", "inhibition": "5.89%"}, {"smiles": "CCOC(=O)C1=C(CC)Nc2ccccc2N=C1NC(=O)c1cccc(S(=O)(=O)N2CCCC2)c1", "inhibition": "17.2%"}, {"smiles": "COc1cc(Br)cc(/C=N/c2ncn[nH]2)c1O", "inhibition": "-1.54%"}, {"smiles": "Cc1nc2nc3c(cn2n1)C(=O)CC(c1ccccc1)C3", "note": "(configuration not stated)", "inhibition": "-8.11%"}, {"smiles": "COc1cccc(CN2C(=O)CCC2(C)C(=O)NC2CCCCCC2)c1", "note": "(configuration not stated)", "inhibition": "10.3%"}, {"smiles": "Cc1ccc(-c2noc(CCC(=O)Nc3ccccc3N3CCN(C)CC3)n2)cc1", "inhibition": "-3.7%"}, {"smiles": "Cc1ccc(CNC(=O)C2CCCN(S(C)(=O)=O)C2)cc1", "note": "(configuration not stated)", "inhibition": "4.5%"}, {"smiles": "COC(C)(C)[C@]12CC(O)(C(C)C)ON1[C@H]1CCCCC1N2O", "note": "(some centres not stated)", "inhibition": "-23.5%"}, {"smiles": "COC(=O)C(C)n1cnc2c(nnn2-c2cccc(Cl)c2)c1=O", "note": "(configuration not stated)", "inhibition": "-3.96%"}, {"smiles": "CC(C)C[C@H](NC(=O)Nc1cccc(C(F)(F)F)c1)C(=O)O", "inhibition": "-11.4%"}, {"smiles": "CCC(C(=O)Nc1ncccn1)(C(F)(F)F)C(F)(F)F", "inhibition": "-11.8%"}, {"smiles": "Cc1ccc(Nc2nc(CSc3nnnn3-c3ccccc3)cc(=O)[nH]2)cc1", "inhibition": "53.9% (active)"}, {"smiles": "O=C(Cn1nc(Cc2cccnc2)c2ccccc2c1=O)NCC1CCCO1", "note": "(configuration not stated)", "inhibition": "-5.72%"}, {"smiles": "CCn1c(SCC(=O)Nc2cc(C)c(Cl)cc2OC)nnc1-c1ccco1", "inhibition": "13%"}, {"smiles": "CC(=O)N1CCN(c2cccc(C)c2C)CC1", "inhibition": "9.16%"}, {"smiles": "CC(C)(C)n1nc2c(c1NC(=O)c1ccc(S(=O)(=O)N3CCCC3)cc1)CS(=O)C2", "note": "(configuration not stated)", "inhibition": "1.54%"}, {"smiles": "Cc1ccc(C(C(=O)NCc2ccco2)N(CC2CCCO2)C(=O)Cn2nnc3ccccc32)cc1", "note": "(configuration not stated)", "inhibition": "4.86%"}, {"smiles": "CCSC(C)CC1C/C(=N/O)c2c(C)noc2C1", "note": "(configuration not stated)", "inhibition": "12.5%"}, {"smiles": "CCOC(=O)N1CCN(Cc2oc(CO)cc(=O)c2O)CC1", "inhibition": "30.4%"}, {"smiles": "CCCCCCn1c(CN2CCCCC2)nc2c1c(=O)n(C)c(=O)n2C", "inhibition": "3.15%"}, {"smiles": "Cc1ccc(-c2noc(CSc3nnnn3-c3ccccc3)n2)cc1", "inhibition": "0.15%"}, {"smiles": "CCOC(=O)Cn1c(=O)oc2cc(S(=O)(=O)NCC3CCCO3)ccc21", "note": "(configuration not stated)", "inhibition": "-10.8%"}, {"smiles": "c1csc(CN2CCN(Cc3cccs3)C2c2cccs2)c1", "inhibition": "-1.36%"}, {"smiles": "O=C(Nc1cccnc1)c1noc2c1CCCCC2", "inhibition": "-9.22%"}, {"smiles": "CCCC(=O)Nc1c(O)c2ccccc2[nH]c1=O", "inhibition": "24%"}, {"smiles": "S=C1SCN(CCN2CCOCC2)CN1Cc1ccccc1", "inhibition": "22.5%"}, {"smiles": "CC(=O)N(CN1C(=O)C2CC=CCC2C1=O)c1cccc(Cl)c1", "note": "(configuration not stated)", "inhibition": "4.23%"}, {"smiles": "O=C(Oc1ccc2c(c1)CCC2)N1CCOCC1", "inhibition": "-9.77%"}, {"smiles": "CCOc1cc(/C=N/n2cnnc2)c(Br)cc1O", "inhibition": "-7.39%"}, {"smiles": "CCC1CCCCN1CCCNC(=O)Cn1nc(-c2ccccc2)ccc1=O", "note": "(configuration not stated)", "inhibition": "0.39%"}, {"smiles": "C=CCn1c(COc2ccccc2F)nnc1SCC(=O)N1CC(=O)Nc2ccccc21", "inhibition": "2.2%"}, {"smiles": "CC(=O)Nc1ccc(S(=O)(=O)Nc2nc3n(n2)C(c2ccccc2)CC(=O)N3)cc1", "note": "(configuration not stated)", "inhibition": "-6%"}, {"smiles": "Cc1cc(C(=O)OCC(=O)NCc2ccco2)c(C)n1-c1ccccc1", "inhibition": "8.87%"}, {"smiles": "COc1ccccc1Oc1ccc(S(=O)(=O)Nc2cccnc2)cc1", "inhibition": "-6.18%"}, {"smiles": "COc1ccc(NC(=O)C2CCCN(S(=O)(=O)c3cccc4cccnc34)C2)cc1OC", "note": "(configuration not stated)", "inhibition": "6.18%"}, {"smiles": "O.O.O.O=S(=O)([O-])OC[C@H]1O[C@@H](O[C@]2(COS(=O)(=O)[O-])O[C@H](OS(=O)(=O)[O-])[C@@H](OS(=O)(=O)[O-])[C@@H]2OS(=O)(=O)[O-])[C@H](OS(=O)(=O)[O-])[C@@H](OS(=O)(=O)[O-])[C@@H]1OS(=O)(=O)[O-].[Al]", "inhibition": "9.95%"}, {"smiles": "CCO/C([O-])=N/c1c[n+](N2CCOCC2)no1", "inhibition": "-14.5%"}, {"smiles": "CC(C)C(C(=O)NC1CCCCC1)N(CC1CCCO1)C(=O)CNS(=O)(=O)c1ccc(F)cc1", "note": "(configuration not stated)", "inhibition": "42%"}, {"smiles": "C=C(C)Cn1c(N2CCCC2)nc2c1c(=O)[nH]c(=O)n2C", "inhibition": "4.46%"}, {"smiles": "COC(=O)c1ccc(NC(=O)CSc2nnc(-c3ccncc3)n2C)cc1", "inhibition": "-30.5%"}, {"smiles": "Cn1cc(S(=O)(=O)N2CCC(Cc3ccccc3)CC2)c(=O)n(C)c1=O", "inhibition": "13.6%"}, {"smiles": "Cc1nnc(SCC(=O)N2CCc3ccccc32)n1-c1ccccc1", "inhibition": "17.3%"}]}]}
